From PubChem BioAssay (NCI)
This is part of a sample that, as a whole, favours compounds with a hit. Of some 79,000 tested, about 15% had one in any assay. No stated cut-off is given here; in the data, active means growth inhibition above about 70%; inactive means the rest.

How the values were obtained:
[1] = NCI Yeast Anticancer Drug Screen. Data for the rad50 strain (AID 155);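 further: 0% = growth of vehicle-only cultures of the same strain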; conditions: S. cerevisiae rad50 strain growth inhibition; at 50.0 µM; active compounds read high
Procedure, shortened: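 Cells are treated with compound, grown, and their growth is then scored against vehicle-only cultures of the same repair-deficient yeast strain.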

[2] = NCI Yeast Anticancer Drug Screen. Data for the mec2-1 strain (AID 157); conditions: S. cerevisiae mec2-1 strain, at 50.0 µM, active compounds read high
Procedure, shortened: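 Test agents were screened against the mec2-1 yeast strain, with defined DNA repair or cell cycle alteration. Growth was scored as inhibition against vehicle-only controls.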

[3] = NCI Yeast Anticancer Drug Screen. Data for the mlh1 rad18 strain (AID 175); conditions: S. cerevisiae mlh1 rad18 strain growth inhibition; at 50.0 µM; active compounds read high
Procedure, shortened: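 In this whole-cell yeast screen, a strain with altered DNA damage repair is challenged with compound, and its growth is measured against matched vehicle-treated controls.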

Measured: growth inhibition

CCOc1ccc(NC(=S)NC2CCCCCCCCCCC2)cc1
inactive: [1] 15.7% | [2] 10.1% | [3] 32.9%

C=CN1C(=O)N(C=C)C(C)(CC(C)C)C1=O (stereo not given)
inactive: [1] 3.6% | [2] -5.55% | [3] 15.8%

COc1cccc(CNc2ccc(SC)cc2)c1OC
inactive: [1] 10.2% | [2] 12.9% | [3] 18.9%

COc1ccccc1Oc1ccc(N=Cc2ccc(C)cc2)cc1
inactive: [1] -16.4% | [2] -25.3% | [3] 5.3%

CC12CC3CC(C(Cl)C(=O)O)(C1)CC(C(Cl)C(=O)O)(C3)C2 (stereo not given)
inactive: [1] 52.1% | [2] 14.5% | [3] 46.6%

CCOc1ccc(Br)cc1/C=C1\N=C(c2ccccc2)OC1=O
inactive: [1] -2.25% | [2] -12.2% | [3] 1.7%

Clc1ccc(C=NCCN=Cc2ccc(Cl)c(Cl)c2)cc1Cl
inactive: [1] -14.5% | [2] -20.3% | [3] -9.3%

CC1(C)OC(=O)C(=Cc2c(Cl)cccc2Cl)C(=O)O1
inactive: [1] 0.05% | [2] 7.85% | [3] -7.3%

COc1cc(/C=N/N2C(=O)c3ccccc3C2=O)ccc1O
inactive: [1] 26.8% | [2] 8.1% | [3] 25.9%

COc1ccc(C2NC(=O)c3ccccc3N2)c(OC)c1OC (stereo not given)
inactive: [1] -8.55% | [2] -20.5% | [3] -16.4%

COc1cc2c(cc1O)C(Cc1ccc(OC)c(OC)c1)N(C)CC2 (stereo not given)
inactive: [1] 4.25% | [2] 0.85% | [3] 2.35%

O=C(N/N=C/c1ccc2c(c1)CCC2)c1cccc([N+](=O)[O-])c1
inactive: [1] -17.9% | [2] -30.9% | [3] -15.8%

COc1ccccc1N1C(=O)CC(Sc2ccccc2N)C1=O (stereo not given)
inactive: [1] -2.4% | [2] -19.4% | [3] 13.1%

COc1ccc(/C=C(\C#N)c2ccc(Cl)cc2)cc1OC
inactive: [1] -2.05% | [2] -8% | [3] -1.15%

OCCN(CCO)C(CO)(CO)CO
inactive: [1] 0.7% | [2] -12.8% | [3] 24.8%

O=C(O)C1=C(C2CCCCC2)C(=O)c2ccccc21
inactive: [1] 7.75% | [2] -15.8% | [3] 20.9%

O=C(O)COC1CC(=O)N2c3ccccc3C34CCN5C(=O)C(=O)C(CC53)C1C24 (stereo not given)
inactive: [1] -1.7% | [2] -24.9% | [3] -9.5%

CCCCOc1cc(C(=O)NCCN(CC)CC)c2ccccc2n1
inactive: [1] -2.1% | [2] -9.6% | [3] 1.9%

OCNC(=S)c1c(Cl)cccc1Cl
inactive: [1] -4.25% | [2] -18.1% | [3] -6.6%

COc1cc(-c2cc(=O)c3c(O)cc(O)cc3o2)cc(OC)c1OC
inactive: [1] -8.15% | [2] -10.7% | [3] 40%

O=C(/C=N/O)Nc1cc(Cl)ccc1Cl
inactive: [1] 17.6% | [2] 15.4% | [3] 17.3%

CCCCN1CCNCC1
inactive: [1] 10.1% | [2] -1.95% | [3] -2.55%

S=C(S)N1CCC(CCCC2CCN(C(=S)S)CC2)CC1
inactive: [1] -9.1% | [2] -22.1% | [3] -13.2%

Cc1ccc(S(=O)(=O)N2CCC(O)(c3ccccc3)CC2)cc1
inactive: [1] -3.05% | [2] -36.3% | [3] -2.7%

CCCCCCC(=O)CCCCCCCCCCCCC(=O)OC
inactive: [1] 2.3% | [2] -1.65% | [3] 12.7%

C(=NCC1CCC(CN=Cc2ccco2)CC1)c1ccco1 (stereo not given)
inactive: [1] -21% | [2] -24.8% | [3] -12.5%

S=C(NNc1ccccc1)NC1CCCCC1
inactive: [1] 7.35% | [2] -37.2% | [3] -8.6%

CC1=NN(c2ccccc2)C(=O)C1CCC#N (stereo not given)
inactive: [1] 10.6% | [2] -12.9% | [3] 31.4%

C(=C/c1ccc(/C=C/c2ccccc2)cc1)/c1ccccc1
inactive: [1] -22.1% | [2] -13.9% | [3] -26.8%

COc1ccc(-c2cc(=O)c3c(C)cc(O)cc3o2)cc1
inactive: [1] -9.4% | [2] -16.1% | [3] 37.9%
